Data reported in PubChem BioAssay (EPA / NIEHS).
Inconclusive results are not listed. Active and inactive are the calls of the source. How the source made its calls: active means hit-call score of the fitted dose curve at least 0.9, where 1 is the maximum; inconclusive means response in the unintended direction; inactive means score below 0.9.

Assay: ACEA_ER_80hr: ACEA Biosciences xCELLigence Real-Time Cell Analysis on Estrogen Receptor Agonism for Proliferation (AID 2282667)
Settings: T47D proliferation, impedance (xCELLigence), 80 h
In short: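 Impedance readout (RT-CES) of T47D proliferation at 80 h post-dose; gain of signal vs DMSO baseline. Compounds: 8 conc, 1:4 serial, top 100 uM final, ≤0.5% DMSO; biological duplicate.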

Row | SMILES | outcome | AC50
1 | O=[N+]([O-])c1cc(N(CCO)CCO)ccc1NCCO | inactive | –
2 | CCCCCCCC1CCCC1=O (configuration not stated) | inactive | –
3 | CCOC(=O)C=Cc1ccccc1 | inactive | –
4 | O=C(O)c1cc2ccccc2cc1O | inactive | –
5 | CN(C)C(=O)Nc1ccccc1 | inactive | –
6 | CCCC(O)C(CC)CO (configuration not stated) | inactive | –
7 | Cc1ccncc1 | inactive | –
8 | CCCCC(CC)COCCO (configuration not stated) | inactive | –
9 | C[C@H](CCC(=O)O)[C@H]1CC[C@H]2[C@@H]3CC[C@@H]4C[C@H](O)CC[C@]4(C)[C@H]3CC[C@]12C | inactive | –
10 | CCCc1ccc(N)cc1 | inactive | –
11 | C=CCOC(=O)/C=C\C(=O)OCC=C | inactive | –
12 | CCCCCCCCCCOC(=O)c1ccccc1C(=O)OCCCCCCCC | inactive | –
13 | CCCCOCC(C)OCC(C)O (configuration not stated) | inactive | –
14 | COC(=O)c1ccc(C(=O)OC)cc1 | inactive | –
15 | CC/C=C\CCOC(=O)C(C)C | inactive | –
16 | C[Si]1(C)N[Si](C)(C)N[Si](C)(C)N1 | inactive | –
17 | OC[C@H]1O[C@@H](O[C@H]2[C@H](O)[C@@H](O)[C@H](O)O[C@@H]2CO)[C@H](O)[C@@H](O)[C@H]1O | inactive | –
18 | O=C1OC2(c3ccc(O)cc3Oc3cc(O)ccc32)c2ccccc21 | inactive | –
19 | C=C(C)C(=O)OCCC(C)OC(=O)C(=C)C (configuration not stated) | inactive | –

Row | SMILES | outcome | AC50
20 | CCC(=O)OC/C=C(\C)CCC=C(C)C | – | 0.0916 µM (active)
21 | CC(=O)Nc1cc(S(=O)(=O)O)cc2cc(S(=O)(=O)O)c(N=Nc3ccccc3)c(O)c12 | inactive | –
22 | CC(=O)OCC=C(C)CCC=C(C)CCC=C(C)C | inactive | –
23 | CC(=O)OC/C=C(C)/C=C/C=C(C)/C=C/C1=C(C)CCCC1(C)C | inactive | –
24 | COc1ccc(N)c(C)c1 | – | 43.5 µM (active)
25 | C=COCC1CCC(COC=C)CC1 (configuration not stated) | inactive | –
26 | C1COCO1 | inactive | –
27 | CC(C)CCCC(C)(C)O | inactive | –
28 | c1ccc(Sc2ccccc2)cc1 | inactive | –
29 | c1ccc2c(c1)-c1ccc3ccc4cccc5cc-2c1c3c45 | inactive | –
30 | O=C(OCc1ccccc1)c1ccccc1O | inactive | –
31 | O=C(O)c1ccccc1O | inactive | –
32 | C=CC(=O)OCC(CO)(COC(=O)C=C)COC(=O)C=C | inactive | –
33 | CCCCC/C=C\C=C\C(=O)OCC | inactive | –
34 | CC(C)COC(=O)c1ccccc1 | inactive | –
35 | CC(C)Cc1ccc(C(C)C(=O)O)cc1 (configuration not stated) | inactive | –
36 | C=CC(C)CCCC(C)(C)O (configuration not stated) | inactive | –
37 | CC(=O)CC(=O)N(C)C | inactive | –
